Measured values from PubChem BioAssay (NCATS).
Inconclusive results are not listed. The source made the active and inactive calls. The call rests on the fitted dose curve; in most records, active means well fitted cell-killing curve with a large enough effect; inconclusive means small, poorly fitted or top-dose-only effect, or effect the other way; inactive means no such curve, though single readings can be large or run the other way.

Assay: Quantitative High-Throughput drug screen in 47 multiple myeloma cell lines against the NCATS MIPE library collection: U266_ATCC cell viability assay (AID 1919864); further: nearly all actives have a fitted effect of over 35% in size
Conditions: U266 myeloma viability, CellTiter-Glo ATP luminescence, 48 h; series mostly up to 45.8 µM
Excerpt: PI: Beverly A. Mock Ph.D.
Laboratory of Cancer Biology and Genetics,
Center for Cancer Research, National Cancer Institute,
National Institute of Health, Bethesda, Maryland
Drug resistance and disease progression are common in multiple myeloma (MM) patients, underscoring the need for new therapeutic combinations. […] We hypothesized that effective combinations would reduce MYC expression and enhance p16 activity. […] These preclinical data identify potentially useful drug combinations for evaluation in drug-resistant MM and reveal potential mechanisms of combined drug sensitivity.
Described herein is the primary MIPE qHTS used to cherrypick compounds. Validated compounds were then further tested for potential synergistic activiy.
[1] Peat TJ, Gaikwad SM, Dubois W, Gyabaah-Kessie N, Zhang S, Gorjifard S, Phyo Z, Andres M, Hughitt VK, Simpson RM, Miller MA, Girvin AT, Taylor A, Williams D, D'Antonio N, Zhang Y, Rajagopalan A, Flietner E, Wilson K, Zhang X, Shinn P, Klumpp-Thomas C, McKnight C, Itkin Z, Chen L, Kazandijian D, Zhang J, Michalowski AM, Simmons JK, Keats J, Thomas CJ, Mock BA. Drug combinations identified by high-throughput screening promote cell cycle transition and upregulate Smad pathways in myeloma. Cancer Lett. 2023 Aug 1;568:216284. doi: 10.1016/j.canlet.2023.216284. Epub 2023 Jun 24. PMID: 37356470; PMCID: PMC10408729.
SEQUENCE No. (e.g., 1, 2, 3, etc.); […] (e.g., Cells, Incubation, Reagent, etc.); VALUE and DESCRIPTION.
1; Cells; 5 uL; white, solid bottom 1536-well Greiner assay plate.
2; Compounds; 23 nL; Kalypsis pin tool (Wako USA) equipped with a 1536-well pin head to transfer to the assay plates.
3; Incubation; 48 hours; 37C incubation.
4; Reagent;5uL; CellTiter Glo (Promega).
5; Detector; 425V; Luminescence; Viewlux PerkinElmer.
NOTES (numbers refer to Sequence numbers above)
1. The cell-based screening methods employed in this study were like those previously published. Briefly, the corresponding myeloma cell lines were screened in 1,536-well plates with 500 cells, 5-uL per well for inhibition of cell viability (assessed by measuring ATP levels with CellTiterGlo).
2. NCATS MIPE 4.0 library of approved and investigational drugs were added using the Kalypsis pin tool. Wells treated with DMSO only for 100% viability and media only for 0% viability were used as controls.
3. The assay plates were covered and incubated for 48 hours in a 37C, 5% CO2 incubator with controlled humidity.
4. After 48 hours, CellTilter-GloTM luminescent substrate mix (Promega) reagent was added to the assay plate and plates we incubated for 5 min at room temperature.
5. Signal was measured as median relative luminescence units on a ViewLux (PerkinElmer) multiplate reader.
[1] Heske CM, Davis MI, Baumgart JT, Wilson K, Gormally MV, Chen L, Zhang X, Ceribelli M, Duveau DY, Guha R, Ferrer M, Arnaldez FI, Ji J, Tran HL, Zhang Y, Mendoza A, Helman LJ, Thomas CJ. Matrix Screen Identifies Synergistic Combination of PARP Inhibitors and Nicotinamide Phosphoribosyltransferase (NAMPT) Inhibitors in Ewing Sarcoma. Clin Cancer Res. 2017 Dec 1;23(23):7301-7311. doi: 10.1158/1078-0432.CCR-17-1121. Epub 2017 Sep 12. PMID: 28899971; PMCID: PMC6636827.
Potency means the concentration at half of the fitted maximal effect.

| Compound | Potency |
| --- | --- |
| C[C@]12CC[C@H](O)CC1=CC[C@@H]1[C@H]2CC[C@]2(C)C(c3cccnc3)=CC[C@H]12 | inactive |
| OCCn1cc(-c2cnc3nnn(Cc4ccc5ncccc5c4)c3n2)cn1 | 2.09 µM (active) |
| COc1ccc([C@@H]2CC(=O)c3c(O)cc(O[C@@H]4O[C@H](CO[C@@H]5O[C@@H](C)[C@H](O)[C@@H](O)[C@@H]5O)[C@@H](O)[C@H](O)[C@@H]4O)cc3O2)cc1O | inactive |
| Cc1cc([C@@H](C)Nc2ccccc2C(=O)O)c2nc(N3CCOCC3)cc(=O)n2c1 | 5.4 µM (active) |
| COc1ccc(-c2oc3cc(OC)ccc3c2C(=O)c2ccc(C#N)cc2)cc1 | 16.6 µM (active) |
| Cc1cc(Nc2nc(N[C@@H](C)c3ncc(F)cn3)ncc2Cl)n[nH]1 | 9.35 µM (active) |
| CN1CCN(CCCN2c3ccccc3Sc3ccc(C(F)(F)F)cc32)CC1 | 1.66 µM (active) |
| CC(C)NCC(O)COc1ccc(COCCOC(C)C)cc1 (stereo not given) | inactive |
| C#Cc1cccc(Nc2ncnc3cc(OCCOC)c(OCCOC)cc23)c1 | 13.2 µM (active) |
| COc1cccc2cc(-c3nc(C4CCC(C(=O)O)CC4)n4ncnc(N)c34)[nH]c12 (stereo not given) | 0.296 µM (active) |
| Cc1ccccc1C(OCCN(C)C)c1ccccc1 (stereo not given) | inactive |
| N[C@@H]1CONC1=O | inactive |
| Oc1cccc(-c2nc(N3CCOCC3)c3oc4ncccc4c3n2)c1 | 0.054 µM (active) |
| CCCc1nn(C)c2c(=O)[nH]c(-c3cc(S(=O)(=O)N4CCN(C)CC4)ccc3OCC)nc12 | 20.9 µM (active) |
| NC[C@H](O)c1ccc(O)c(O)c1 | inactive |
| CCOC(=O)N1CCC(=C2c3ccc(Cl)cc3CCc3cccnc32)CC1 | 33.2 µM (active) |
| CCOC(=O)C1=C[C@]2(CC)CCCN3CCc4c(n1c1ccccc41)[C@@H]32 | 16.6 µM (active) |
| COc1cc2nccc(Oc3ccc(NC(=O)NC4CC4)c(Cl)c3)c2cc1C(N)=O | 7.43 µM (active) |
| N#CC[C@H](C1CCCC1)n1cc(-c2ncnc3[nH]ccc23)cn1 | 18.7 µM (active) |
| c1ccc([C@H]2CN3CCSC3=N2)cc1 | inactive |

| Compound | Potency |
| --- | --- |
| COc1cc(F)c(F)c(Nc2ccc(I)cc2F)c1NS(=O)(=O)C1(C[C@H](O)CO)CC1 | 16.6 µM (active) |
| Cc1csc(NC(=O)c2sc3nc4c(c(C(F)(F)F)c3c2N)CCC4)n1 | 7.43 µM (active) |
| CS(=O)(=O)c1cccc(CNc2nc(Nc3ccc4c(c3)CCC(=O)N4)ncc2C(F)(F)F)c1 | 18.7 µM (active) |
| COc1cc(Oc2ccnc3cc(OC)c(OC)cc23)ccc1NC(=O)NC(C)c1nccs1 (stereo not given) | inactive |
| CCn1c(-c2nonc2N)nc2c(C#CC(C)(C)O)ncc(OC[C@H]3CCCNC3)c21 | 23.5 µM (active) |
| CC(C)(C)NCC(O)c1ccc(O)c(CO)c1 (stereo not given) | inactive |
| COc1ccc(-c2c(-c3ccc(O)cc3O)n[nH]c2C)cc1 | inactive |
| CC(C[N+](C)(C)C)OC(N)=O (stereo not given) | inactive |
| Cc1c(C)c2c(c(C)c1O)CCC(C)(COc1ccc(CC3SC(=O)NC3=O)cc1)O2 (stereo not given) | inactive |
| NC(=O)c1ccc(-c2nc(-c3ccc4c(c3)OCO4)c(-c3ccccn3)[nH]2)cc1 | inactive |
| Nc1nc2c(ncn2COCCO)c(=O)[nH]1 | inactive |
| CC(=O)Oc1ccccc1C(=O)O | 7.43 µM (active) |
| CC(c1cc2ccccc2s1)N(O)C(N)=O (stereo not given) | inactive |
| O=C1CCCC2=C1C(c1[nH]ncc1Cl)N=C(Nc1nc3ccccc3o1)N2 (stereo not given) | 14.8 µM (active) |
| COc1ccc(COc2cc3oc(=O)c4cc(C(C)O)ccc4c3cc2OC)cc1 (stereo not given) | 13.2 µM (active) |
| N=c1nc(N2CCCCC2)cc(N)n1O | inactive |
| CCCS(=O)(=O)Nc1ccc(F)c(C(=O)c2c[nH]c3ncc(Cl)cc23)c1F | 11.8 µM (active) |
| NC(N)=NC(=O)c1nc(Cl)c(N)nc1N | inactive |
| CCC(C)n1ncn(-c2ccc(N3CCN(c4ccc(OC[C@H]5CO[C@](Cn6cncn6)(c6ccc(Cl)cc6Cl)O5)cc4)CC3)cc2)c1=O (stereo not given in full) | inactive |
| CC(C)C[C@H](NC(=O)[C@@H](O)[C@H](N)Cc1ccccc1)C(=O)O | 23.5 µM (active) |
